According to PubChem BioAssay AID720711 (National Center for Advancing Translational Sciences (NCATS), 2013):
The campaign covered roughly 360,000 compounds. About 290 (0.081%) were called active. The call rests on the fitted dose curve; in most records, active means well fitted activation curve with a large enough effect; inconclusive means small, poorly fitted or top-dose-only effect; inactive means no such curve, though single readings can be large or run the other way. The sample as a whole holds a higher share of actives than the screen did.
Further: nearly all actives have a fitted effect of over 50% in size.
Potency means the concentration at half of the fitted maximal effect.

Each compound was assayed against Rap guanine nucleotide exchange factor 4 (Homo sapiens) (UniProt Q8WZA2) (assay: qHTS for Agonist of cAMP-regulated guanine nucleotide exchange factor 4 (EPAC2): primary screen). Conditions: biochemical qHTS; Potency: EPAC2 activation; series mostly up to 154 µM; activation: at the top concentration.
Sequence of Rap guanine nucleotide exchange factor 4 (Homo sapiens) (Q8WZA2 whole entry, looked up): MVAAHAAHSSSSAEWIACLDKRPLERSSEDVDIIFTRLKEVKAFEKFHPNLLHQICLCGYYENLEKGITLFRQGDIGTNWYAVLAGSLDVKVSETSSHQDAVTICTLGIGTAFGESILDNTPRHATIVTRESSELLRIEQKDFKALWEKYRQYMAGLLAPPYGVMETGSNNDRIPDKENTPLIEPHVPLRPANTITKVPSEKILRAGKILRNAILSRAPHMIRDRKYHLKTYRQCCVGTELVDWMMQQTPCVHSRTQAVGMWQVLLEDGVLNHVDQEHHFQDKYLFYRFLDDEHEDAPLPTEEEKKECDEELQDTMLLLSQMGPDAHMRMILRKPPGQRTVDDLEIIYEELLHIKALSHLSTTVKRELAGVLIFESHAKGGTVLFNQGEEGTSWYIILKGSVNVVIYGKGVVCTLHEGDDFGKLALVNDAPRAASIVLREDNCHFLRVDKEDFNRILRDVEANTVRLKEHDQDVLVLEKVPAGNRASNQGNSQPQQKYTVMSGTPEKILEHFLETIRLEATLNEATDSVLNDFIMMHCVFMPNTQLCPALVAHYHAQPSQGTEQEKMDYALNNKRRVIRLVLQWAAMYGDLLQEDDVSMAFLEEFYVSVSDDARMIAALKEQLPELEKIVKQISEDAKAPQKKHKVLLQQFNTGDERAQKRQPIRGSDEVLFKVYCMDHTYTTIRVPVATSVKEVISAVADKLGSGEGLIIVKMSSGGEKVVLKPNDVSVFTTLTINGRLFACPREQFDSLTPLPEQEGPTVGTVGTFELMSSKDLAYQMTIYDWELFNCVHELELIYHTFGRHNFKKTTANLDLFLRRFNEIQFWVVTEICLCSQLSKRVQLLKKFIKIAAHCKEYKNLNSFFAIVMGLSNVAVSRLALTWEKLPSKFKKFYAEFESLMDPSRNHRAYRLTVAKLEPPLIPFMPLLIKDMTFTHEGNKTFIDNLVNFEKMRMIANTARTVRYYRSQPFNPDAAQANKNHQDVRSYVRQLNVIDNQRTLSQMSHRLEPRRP
From the text: In multi-cellular eukaryotic organisms, the effects of cAMP are transduced by two ubiquitously-expressed intracellular cAMP receptors, the classic protein kinase A/cAMP-dependent protein kinase (PKA/cAPK) and the more recently discovered exchange protein directly activated by cAMP/cAMP-regulated guanine nucleotide exchange factor (EPAC/cAMP-GEF). Both PKA and EPAC are ubiquitously expressed in all tissues, and an increase in intracellular cAMP levels will lead to the activation of both PKA and EPAC. Therefore, careful dissections of the individual role and relative contribution of EPAC and PKA within the overall cAMP signaling in various model systems are critical for further elucidating the mechanism of cAMP signaling. To date no EPAC-specific antagonists and agonist, as well as isoform-specific agonists have been reported, and developing EPAC-specific pharmacological probes to determine the physiological functions that EPAC play in the overall cAMP-mediated signaling remains a major challenge within the research field. Furthermore, identified regulators of EPAC may lead to new mechanism-based therapeutic strategies specifically targeting the EPAC / cAMP-signaling components as EPAC has been implicated to play important roles in major human pathological conditions such as diabetes, heart disease, and cancer.
This qHTS will be used to screen the Molecular Libraries Small Molecule Repository (MLSMR) as a concentration-titration series using the NCGC unique quantitative screening (qHTS) platform to find activators for EPAC2. In addition, this assay will also be used as a counterscreen for the EPAC1 qHTS. This fluorescent based assay is developed and validated for EPAC2 that measures exchange using EPAC effector Rap1 complex with BODIPY-GDP, a GDP analog with a tethered fluorophores. Activators are identified by monitoring the change in fluorescence signal as the exchanged free BODIPY-GDP has a reduced fluorescence compared to Rap1-bound BODIPY-GDP. […] in signal (activation) is the desired outcome for the EPAC2 agonist while no activity in this assay is desired for the EPAC1 agonist counterscreen.
[1] de Rooij, J., Zwartkruis, F. J., Verheijen, M. H., Cool, R. H., Nijman, S. M., Wittinghofer, A., and Bos, J.L. (1998) Nature 396, 474-477
[2] Kawasaki, H., Springett, G. M., Mochizuki, N., Toki, S., Nakaya, M., Matsuda, M., Housman, D. E., and Graybiel, A. M. (1998) Science 282, 2275-2279
NIH Chemical Genomics Center [NCGC]
NIH Molecular Libraries Probe Centers Network [MLPCN]
Assay Submitter (PI): Xiaodong Cheng, The University of Texas, Medical Branch
Briefly, three uL of reagents (100 nM EPAC2, 250 nM RAP1B-BODIPY-GDP, 50 uM GDP) were dispensed into a 1536-well Greiner black solid-bottom medium binding assay plate. Controls and test compounds (23 nL) were transferred to the plate via a Kalypsys pin tool equipped with a 1536-pin array. The plates were centrifuged at 1,000 rpm for 15 seconds followed by 5 minute incubation at room temperature. The assay plates were read at 5 minute intervals for 30 minutes in the ViewLux plate reader using 480nm excitation and 540nm emission filters. The results were normalized to the agonist positive control of 6.5 mM cAMP.
For `CC(=O)c1ccc(OC(NC(=O)Cc2ccccc2)C(Cl)(Cl)Cl)cc1` (stereo not given), the “activation” value was 6.08% (inactive). With `COc1cccc(N2C(=O)NC(=O)/C(=C\c3cn(C)c4ccccc34)C2=O)c1` the Potency was 100 µM (active). In the case of `CC1C(=O)OC2CCN3CC=C(COC(=O)C(C)(O)C1(C)O)C23` (stereo not given), the “activation” value is reported as -2.81% (inactive). In the case of `CCc1nc2ccccc2c(=O)n1-c1cccc(OC)c1`, the “activation” value is reported as 1.81% (inactive). `CSC1=NP(=S)(SC)N(C)c2nc3n(c21)CCC3` (stereo not given) was tested, and the “activation” value was 9.22% (inactive).
